# Screens deposited in PubChem BioAssay by National Center for Advancing Translational Sciences (NCATS).
# 12-LOX inh: ALOX12 (human) lipoxygenase inhibition. P18054. purified 12hLO, xylenol orange hydroperoxide absorbance. Potency, µM (series often up to 108 µM), inactives show at the highest dose activity change, negative = inhibition, usual class: inhibitors. 1.1% of 580,000 active. AID 1671190; note: potency is the fitted concentration of half-maximal effect; % is set by controls: 0 for no effect and ±100 for the full control effect
# Target sequence (P18054 whole entry, looked up): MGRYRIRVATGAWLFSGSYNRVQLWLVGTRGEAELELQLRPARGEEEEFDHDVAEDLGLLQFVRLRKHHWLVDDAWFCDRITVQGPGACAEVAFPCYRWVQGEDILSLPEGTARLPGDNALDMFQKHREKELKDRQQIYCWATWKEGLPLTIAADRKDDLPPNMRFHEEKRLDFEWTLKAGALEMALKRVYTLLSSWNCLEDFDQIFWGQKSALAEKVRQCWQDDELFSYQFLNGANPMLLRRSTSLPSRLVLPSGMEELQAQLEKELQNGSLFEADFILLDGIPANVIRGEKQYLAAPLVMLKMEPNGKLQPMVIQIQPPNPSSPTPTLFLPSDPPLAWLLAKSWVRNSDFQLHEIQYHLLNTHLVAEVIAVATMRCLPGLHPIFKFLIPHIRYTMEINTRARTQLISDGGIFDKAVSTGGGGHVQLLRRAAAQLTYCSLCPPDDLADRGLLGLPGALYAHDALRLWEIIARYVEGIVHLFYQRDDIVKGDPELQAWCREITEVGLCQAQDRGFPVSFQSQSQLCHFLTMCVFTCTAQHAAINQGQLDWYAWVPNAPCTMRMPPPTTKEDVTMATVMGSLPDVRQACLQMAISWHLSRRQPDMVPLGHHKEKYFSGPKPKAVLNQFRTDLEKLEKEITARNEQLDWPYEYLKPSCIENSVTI
#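 Hydroperoxide product was detected by ferrous iron/xylenol orange as the 573 to 405 nm absorbance ratio. Arachidonic acid at 40 uM (final) was turned over for 30 min at room temperature by 150 nM human 12hLO, pH 7.0 Hepes buffer, after 15 min compound preincubation.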
# Pol iota inh: inhibitors of human DNA polymerase iota; Potency, µM (highest dose often 115 µM), without a hit: top-dose activity, negative = inhibition, actives largely listed as inhibitors; Q9UNA4; Pol iota fluorescent replication assay, 10 min; 1% of 390,000 active; note: potency is the fitted concentration of half-maximal effect
#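 Pol iota at 10 nM preincubated 15 min with compounds at room temperature; reaction started with fluorescent substrate, 50 nM final. Fluorescence read kinetically at 0 and 10 min; buffer-only wells as negative control.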
# PI5P4Ka inh: inhibitors of human PI5P4K alpha. P48426. PI5P4Kalpha enzyme, ADP-Glo luminescence, 60 min; active compounds read low. max response, %. 1.2% of 330,000 active. AID 652105; active = max response of -50% or lower; inconclusive = between -30% and -50%; inactive = -30% or higher; note: value at the top dose of about 77 µM; % is set by controls: 0 for no effect and ±100 for the full control effect
#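 Single end-point luminescence (ADP-Glo) quantified ADP from PI5P4Kalpha turnover; ATP 5 microM final, 1 h at RT, 0.1% CHAPS and 0.28 mM EGTA in HEPES pH 7.4.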
# Pol eta inh-1: blocks human DNA polymerase eta activity; 1.2% of 390,000 active; recombinant Pol eta, fluorescent DNA replication assay; Q9Y253; Potency, µM (highest dose often 114 µM), inactives show at the top dose activity change, negative = inhibition, usual class: inhibitors; note: potency is the fitted concentration of half-maximal effect; % is set by controls: 0 for no effect and ±100 for the full control effect
#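 Pol eta at 10 nM preincubated with compounds 15 min at room temperature; reaction started with fluorescent substrate (50 nM final) and read kinetically at 0 and 10 min.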
# Pol beta inh-1: blocks human DNA polymerase beta activity | P06746 | Pol beta primer extension/strand displacement, fluorescence kinetic | Potency, µM (doses to about 114 µM), for inactives: at the highest dose activity change, negative = inhibition, hits mostly inhibitors | 1.3% of 340,000 active | AID 485314; note: potency is the fitted concentration of half-maximal effect; % is set by controls: 0 for no effect and ±100 for the full control effect
#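 Pol beta (10 nM) and compounds were preincubated 15 min at room temperature, then 50 nM substrate (final) started primer extension/strand displacement. Reads were taken at 0 and 10 min; concentration-response data were fitted to a four-parameter Hill equation.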
# Pol kappa inh-1: DNA polymerase kappa (human) inhibition; Q9UBT6; purified Pol kappa, fluorescent DNA synthesis assay, 10 min; Potency, µM (doses to about 107 µM), for the others: at the top dose activity, negative = inhibition, usual class: inhibitors; 0.53% of 400,000 active; note: potency is the fitted concentration of half-maximal effect; % is set by controls: 0 for no effect and ±100 for the full control effect
#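 Activity was followed as the change in fluorescence between reads at 0 and 10 min after starting the reaction with 50 nM substrate. Beforehand, 10 nM polymerase had been preincubated with compound for 15 min at room temperature.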
# Pol beta inh-2: Human Pol beta inhibitor hit validation; Potency, µM, actives largely listed as inhibitors; 87% of 250 active; AID 540280; shares compounds with Pol beta inh-1; Pol beta primer extension/strand displacement, fluorescence kinetic; calls by dose curve; note: potency is the fitted concentration of half-maximal effect
# Klenow inh: counter-screen for DNA polymerase beta inhibitors: Klenow fragment inhibition; shares compounds with Pol beta inh-1; Klenow exo- polymerase counter-screen, fluorescent DNA substrate; activity change, negative = inhibition, % at 57.1 µM; 250 tested, under 10 active; AID 540300
# HIV RT counter: counter-screen for DNA polymerase beta inhibitors: HIV-1 RT inhibition | HIV-1 RT polymerase activity, counter-screen | 250 tested, under 10 active | activity % (negative = inhibition, positive = activation), % at 57.1 µM | shares compounds with Pol beta inh-1
# POLB valid: validation of human DNA polymerase beta inhibitors; shares compounds with Pol beta inh-1; radiolabeled primer extension gel assay, phosphorimager; inhibition, % at 10 µM; 91% of 110 active;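 active = inhibition at 10 µM of 30% or more; inconclusive = no clear call, values can overlap the other calls; inactive = inhibition at 10 µM under 30%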
# PGK validate: TbPGK inhibition, hit validation; shares compounds with Pol kappa inh-1; TbPGK coupled GAPDH assay, Kinase-Glo luminescence; Potency, µM (highest dose often 57.5 µM), for inactives: at the top dose activity change, negative = inhibition, usual class: inhibitors; 79% of 500 active; note: potency is the fitted concentration of half-maximal effect; % is set by controls: 0 for no effect and ±100 for the full control effect; nearly all actives have a fitted effect of over 65% in size
# Pol iota confirm: Human Pol iota inhibitor confirmatory assay; shares compounds with Pol kappa inh-1; Pol iota primer extension, TAMRA/BHQ fluorescence; Potency, µM, usual class: inhibitors; 77% of 1,500 active; note: potency is the fitted concentration of half-maximal effect
# Pol kappa inh-2: confirmation of human DNA polymerase kappa inhibitors; purified Pol-kappa, fluorescent strand-displacement substrate; 76% of 920 active; shares compounds with Pol eta inh-1; Potency, µM, usual class: inhibitors; note: potency is the fitted concentration of half-maximal effect
# Pol eta inh-2: Pol eta (human) inhibition, cherry-pick confirmation; Potency, µM, most hits filed as inhibitors; 64% of 2,600 active; AID 720502; shares compounds with Pol eta inh-1; Pol eta primer extension, TAMRA/BHQ fluorescence, 10 min; note: potency is the fitted concentration of half-maximal effect
# * = called active by the depositor; ? = inconclusive; · = no result shown. A selection: hits, their analogues and other compounds. The true share with any hit is near 2.9%. Unless noted, calls come from the whole dose curve; as a rule, active = well fitted curve in the direction sought with a large enough effect; inconclusive = small, poorly fitted or top-dose-only effect, or another doubt; inactive = no such curve, though single readings can be large; an effect the other way counts as inactive or inconclusive.
SMILES,12-LOX inh,Pol iota inh,PI5P4Ka inh,Pol eta inh-1,Pol beta inh-1,Pol kappa inh-1,Pol beta inh-2,Klenow inh,HIV RT counter,POLB valid,Pol iota confirm,Pol eta inh-2,others
CC(=O)c1ccc(NC(=O)CSc2ccsc2[N+](=O)[O-])cc1,-20.9%,?,-80.8*,11.2µM*,5.62µM*,?,22.4*,-29.0,17.6,99.4*,42.3*,?,Pol kappa inh-2=37.7*
CCC1(CC)NC(=O)N(CC(=O)Nc2sc3c(c2C(N)=O)CCC3)C1=O,-7.4%,12.6µM*,-69.6*,25.1µM*,15.8µM*,?,28.2*,-20.3,-9.7,94.7*,·,?,
COC(=O)c1ccccc1NC(=O)c1noc2c1CCC2,?,20µM*,·,20µM*,10µM*,?,31.6*,-33.1,6.7,72.7*,37.7*,30.1*,
CC1=NN(c2ccccc2)C(=O)C1C(=S)SC1CC(=O)NC1=O (centres undefined),?,·,?,-1.8%,·,·,·,·,·,·,·,·,
Cc1cc(/C=C2\C(=N)N3N=C(c4ccco4)SC3=NC2=O)c(C)n1Cc1ccccc1,345.6%,20µM*,-61.8*,22.4µM*,10µM*,50.1µM*,14.1*,-11.1,-13.4,·,·,42.6*,Pol kappa inh-2=16.8*
Cc1ccc(NC(=O)Cn2nc3ccc(SC(C)C)nn3c2=O)c(Cl)c1,-22.5%,·,·,·,·,·,·,·,·,·,·,·,
COc1ccc(NC(=O)/C=C/c2cc(Br)ccc2OC)cc1,379.6%,-9.1%,13.6,-2.4%,39.6%,-13.7%,·,·,·,·,·,·,
Cc1cc(C(F)F)n2nc(C(=O)Nc3sc4c(c3C(N)=O)CCC4)nc2n1,-16.3%,20µM*,?,20µM*,15.8µM*,?,31.6*,-13.4,-14.1,18.1,?,?,
CCOC(=O)c1ccccc1NC(=O)c1ccc2nccnc2c1,-0.1%,?,-24.0,20µM*,8.91µM*,?,28.2*,-3.4,3.5,54.1*,?,30.1*,
CSc1ccccc1NC(=O)c1noc2c1CCC2,?,20µM*,·,28.2µM*,10µM*,?,31.6*,-9.7,3.2,92.7*,67*,60.1*,
Cc1nn(-c2ccccc2)c2nc(-c3ccco3)cc(C(=O)O)c12,?,?,?,7.94µM*,14.1µM*,28.2µM*,25.1*,-36.9,?,65.0*,·,30.1*,
CCOc1ccc(-n2c(SCC(=O)N3CCc4ccccc43)nnc2-c2c[nH]c3ccccc23)cc1,12.6%,?,6.2,5.62µM*,1µM*,0.0%,1.41*,-9.5,26.2,·,29.9*,75.7*,
Cc1oc(C(=O)O)cc1COc1cccc2cccnc12,0.0%,10µM*,-8.4,8.91µM*,10µM*,?,15.8*,-22.6,2.0,·,67*,?,
Cc1cc(C)n(-c2nc(Nc3ccccc3)nc(-n3nc(C)cc3C)n2)n1,11.6%,-1.1%,·,?,10µM*,-2.6%,?,-37.0,23.4,·,·,?,
Cc1c(N2C(=O)c3ccc(Br)cc3C2=O)c(=O)n(-c2ccccc2)n1C,31.7%,21.1%,0.2,-7.0%,?,-3.8%,·,·,·,·,·,·,
CCC(=O)Nc1c(C#N)c2nc3ccccc3nc2n1-c1ccc(C)cc1,-4.0%,22.3%,0.6,45.9%,·,-0.5%,·,·,·,·,·,·,
Cc1ccccc1NC(=O)C(=O)NCCc1csc2nc(-c3ccccc3F)nn12,4.7%,·,·,·,·,·,·,·,·,·,·,·,
Cc1ccccc1CCNC(=O)c1nccnc1N,31.8%,·,·,·,·,·,·,·,·,·,·,·,
CCc1ccc(OCc2nnc(SCc3cccc(C(F)(F)F)c3)n2CC(C)C)cc1,-1.1%,·,·,·,·,·,·,·,·,·,·,·,
CC1CCCCC1NC(=O)COC(=O)c1c2c(nc3ccccc13)/C(=C/c1ccco1)CC2 (centres undefined),?,3.55µM*,-83.0*,8.91µM*,11.2µM*,10µM*,17.8*,-27.0,-4.8,·,33.6*,21.3*,
O=C(CSc1ccsc1[N+](=O)[O-])Nc1cc(F)ccc1F,?,?,-94.0*,7.08µM*,12.6µM*,25.1µM*,25.1*,-33.5,-5.3,99.1*,67*,42.6*,PGK validate=14.6µM*
COc1ccc(CN(CCC(c2ccccc2)c2ccco2)C(=O)c2ccco2)cc1 (centres undefined),50.1µM*,50.1µM*,?,79.4µM*,20µM*,-40.9%,31.6*,-19.4,4.1,99.6*,·,?,
C=C(C)C(=O)Nc1cccc(C2=NOC3(C2)C[C@H](C(N)=O)N(C(=O)c2ccccc2)C3)c1 (some centres undefined),-14.4%,50.1µM*,-28.2,12.6µM*,17.8µM*,?,28.2*,-31.9,-1.5,85.6*,·,26.9*,PGK validate=?
COc1cc(OC)c2cc(C(=O)Nc3ccccc3)[nH]c2c1OC,21.0%,·,·,·,·,·,·,·,·,·,·,·,
O=C(CCN1C(=O)/C(=C/c2ccc3c(c2)OCO3)SC1=S)Nc1cccc(C(=O)O)c1,?,188.0%,-4.4,?,13.7%,-8.5%,·,·,·,·,·,·,Pol kappa inh-2=?
COc1ccc(-c2nc(CSCC(=O)N3c4ccccc4CC3C)co2)cc1 (centres undefined),-16.6%,·,·,·,·,·,·,·,·,·,·,·,
Cc1ccc(C)n1C1CCS(=O)(=O)C1 (centres undefined),74.5%,9.6%,-1.0,1.6%,4.8%,-6.0%,·,·,·,·,·,·,
Cc1cc(C)cc(NC(=O)CN(C)S(=O)(=O)c2ccc3[nH]c4c(c3c2)CCCC4)c1,-7.5%,8.6%,·,-19.8%,?,-10.4%,·,·,·,·,·,·,
CN(CC(F)(F)F)C(=O)CCNC(=O)c1ccc(Br)cc1,25.1%,·,·,·,·,·,·,·,·,·,·,·,
